In ChEMBL document CHEMBL1961873, “Compounds: GSK PKIS; Assays: Nanosyn kinase panel” (2012) one finds inhibition data, which are given here for seven compounds.

Assay [1] deals with Mast/stem cell growth factor receptor Kit (Homo sapiens) (UniProt P10721). As to conditions: at 1 µM.
For assay [2], the system named is Mast/stem cell growth factor receptor Kit (Homo sapiens), P10721 [D816V]. The conditions noted are these: at 0.1 µM.
Assay [3] shares this test system. As to conditions: at 1 µM.
Assay [4] concerns Mast/stem cell growth factor receptor Kit (Homo sapiens), P10721 [T670I]. As to conditions: at 0.1 µM.
Mast/stem cell growth factor receptor Kit (Homo sapiens), P10721 [T670I], sequence (P10721 whole entry T670I): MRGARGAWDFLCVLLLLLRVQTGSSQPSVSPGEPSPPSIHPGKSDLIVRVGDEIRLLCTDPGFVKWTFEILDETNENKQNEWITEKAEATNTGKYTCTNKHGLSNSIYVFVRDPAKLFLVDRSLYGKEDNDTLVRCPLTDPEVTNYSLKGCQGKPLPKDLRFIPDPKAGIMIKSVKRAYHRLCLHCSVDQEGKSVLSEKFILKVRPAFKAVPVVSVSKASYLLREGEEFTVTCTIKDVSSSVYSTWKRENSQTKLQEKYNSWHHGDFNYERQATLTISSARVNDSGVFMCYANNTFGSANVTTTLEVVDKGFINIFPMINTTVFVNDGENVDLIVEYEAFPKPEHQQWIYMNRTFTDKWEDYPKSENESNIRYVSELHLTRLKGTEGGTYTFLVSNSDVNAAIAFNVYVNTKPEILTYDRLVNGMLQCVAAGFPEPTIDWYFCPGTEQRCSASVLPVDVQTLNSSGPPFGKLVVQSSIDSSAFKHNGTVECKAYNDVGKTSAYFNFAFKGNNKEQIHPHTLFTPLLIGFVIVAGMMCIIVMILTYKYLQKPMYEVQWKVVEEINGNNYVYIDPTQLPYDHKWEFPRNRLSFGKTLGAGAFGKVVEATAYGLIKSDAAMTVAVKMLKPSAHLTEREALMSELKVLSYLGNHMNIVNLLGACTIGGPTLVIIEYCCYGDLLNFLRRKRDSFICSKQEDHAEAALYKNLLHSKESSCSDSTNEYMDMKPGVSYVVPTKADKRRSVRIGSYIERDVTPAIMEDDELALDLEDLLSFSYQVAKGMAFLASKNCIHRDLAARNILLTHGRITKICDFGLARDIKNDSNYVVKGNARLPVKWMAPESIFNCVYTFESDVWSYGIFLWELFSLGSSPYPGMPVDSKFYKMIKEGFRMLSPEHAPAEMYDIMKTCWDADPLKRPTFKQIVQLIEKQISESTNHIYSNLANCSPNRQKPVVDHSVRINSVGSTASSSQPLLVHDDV
Assay [5] has the same test system. As to conditions: at 1 µM.
The test system of assay [6] is Mast/stem cell growth factor receptor Kit (Homo sapiens), P10721 [V560G]. As to conditions: at 0.1 µM.
Mast/stem cell growth factor receptor Kit (Homo sapiens), P10721 [V560G], sequence (P10721 whole entry V560G): as the sequence (P10721 whole entry T670I) above, with V560G, I670T counted along it
The test system is the same in assay [7]. The conditions noted are these: at 1 µM.
Assay [8] has as its target Tyrosine-protein kinase Lck (Homo sapiens) (UniProt P06239). As to conditions: at 0.1 µM.
Assay [9] has the same target. As to conditions: at 1 µM.
In assay [10] the target is Leukocyte tyrosine kinase receptor (Homo sapiens) (UniProt P29376). As to conditions: at 0.1 µM.
Leukocyte tyrosine kinase receptor (Homo sapiens), sequence (P29376 whole entry): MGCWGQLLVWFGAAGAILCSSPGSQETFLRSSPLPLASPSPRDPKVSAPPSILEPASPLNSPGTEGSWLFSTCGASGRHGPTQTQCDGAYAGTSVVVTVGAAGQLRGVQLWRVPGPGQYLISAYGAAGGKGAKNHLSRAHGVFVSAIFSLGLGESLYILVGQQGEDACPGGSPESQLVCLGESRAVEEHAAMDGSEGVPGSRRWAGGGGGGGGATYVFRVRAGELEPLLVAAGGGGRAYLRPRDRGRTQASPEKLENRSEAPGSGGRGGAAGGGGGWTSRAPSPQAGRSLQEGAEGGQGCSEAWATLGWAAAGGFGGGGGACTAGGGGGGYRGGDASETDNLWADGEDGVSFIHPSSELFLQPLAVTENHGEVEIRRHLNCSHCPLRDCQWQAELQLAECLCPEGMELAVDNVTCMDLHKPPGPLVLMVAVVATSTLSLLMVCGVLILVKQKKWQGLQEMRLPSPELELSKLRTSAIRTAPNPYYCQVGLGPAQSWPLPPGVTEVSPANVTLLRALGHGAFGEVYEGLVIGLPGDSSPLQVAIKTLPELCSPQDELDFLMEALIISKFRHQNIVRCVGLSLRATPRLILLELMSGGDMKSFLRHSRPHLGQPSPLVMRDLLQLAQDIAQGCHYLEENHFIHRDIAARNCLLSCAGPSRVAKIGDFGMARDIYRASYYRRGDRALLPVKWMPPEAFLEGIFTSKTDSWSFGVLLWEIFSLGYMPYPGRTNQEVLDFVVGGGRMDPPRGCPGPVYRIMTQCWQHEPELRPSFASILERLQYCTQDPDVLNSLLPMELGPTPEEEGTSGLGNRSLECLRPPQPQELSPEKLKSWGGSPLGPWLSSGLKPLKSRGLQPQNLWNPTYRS
Assay [11] has the same target. The conditions noted are these: at 1 µM.
Assay [12] concerns the target Tyrosine-protein kinase Lyn (Homo sapiens) (UniProt P07948). As to conditions: at 0.1 µM.
For assay [13] the target is unchanged. As to conditions: at 1 µM.
The target is the same in assay [14]. The conditions noted are these: at 0.1 µM. This is another data set of the same source.
Assay [15] shares this target. The conditions noted are these: at 1 µM. The source holds these as a separate data set.
Assay [16] has as its target T1, Tyrosine-protein kinase Mer (Homo sapiens) (UniProt Q12866).
T1 sequence (whole entry): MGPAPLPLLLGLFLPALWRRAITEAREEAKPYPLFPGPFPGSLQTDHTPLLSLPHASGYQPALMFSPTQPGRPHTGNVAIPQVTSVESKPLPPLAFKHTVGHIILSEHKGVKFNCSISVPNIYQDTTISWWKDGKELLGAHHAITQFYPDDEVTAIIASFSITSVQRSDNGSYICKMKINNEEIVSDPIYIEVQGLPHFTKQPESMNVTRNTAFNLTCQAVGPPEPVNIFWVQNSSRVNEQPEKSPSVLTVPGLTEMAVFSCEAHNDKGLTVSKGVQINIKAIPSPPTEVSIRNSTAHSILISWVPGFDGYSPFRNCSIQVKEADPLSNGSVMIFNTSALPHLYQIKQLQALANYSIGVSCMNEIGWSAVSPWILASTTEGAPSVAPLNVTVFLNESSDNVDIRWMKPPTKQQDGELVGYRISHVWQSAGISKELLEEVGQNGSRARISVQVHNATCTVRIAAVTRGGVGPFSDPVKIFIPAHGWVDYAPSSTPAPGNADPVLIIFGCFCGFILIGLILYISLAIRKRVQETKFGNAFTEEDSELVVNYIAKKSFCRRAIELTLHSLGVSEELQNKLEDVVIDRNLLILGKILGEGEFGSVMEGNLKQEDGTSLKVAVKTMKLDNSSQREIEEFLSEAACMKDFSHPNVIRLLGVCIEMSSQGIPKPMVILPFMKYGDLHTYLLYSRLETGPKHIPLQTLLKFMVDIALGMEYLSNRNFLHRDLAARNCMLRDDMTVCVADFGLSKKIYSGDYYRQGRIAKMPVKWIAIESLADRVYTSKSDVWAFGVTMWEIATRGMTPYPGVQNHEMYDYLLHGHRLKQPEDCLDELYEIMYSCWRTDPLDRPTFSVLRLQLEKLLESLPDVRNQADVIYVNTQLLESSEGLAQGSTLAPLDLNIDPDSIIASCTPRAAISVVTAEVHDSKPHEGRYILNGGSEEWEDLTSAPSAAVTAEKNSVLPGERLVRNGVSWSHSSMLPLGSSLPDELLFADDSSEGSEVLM
As to conditions: at 0.1 µM.

In assay [17] the target is T1, Tyrosine-protein kinase Mer (Homo sapiens). As to conditions: at 1 µM.
In assay [18] the target is Hepatocyte growth factor receptor (Homo sapiens) (UniProt P08581). The conditions noted are these: at 0.1 µM.
Hepatocyte growth factor receptor (Homo sapiens), sequence (P08581 whole entry): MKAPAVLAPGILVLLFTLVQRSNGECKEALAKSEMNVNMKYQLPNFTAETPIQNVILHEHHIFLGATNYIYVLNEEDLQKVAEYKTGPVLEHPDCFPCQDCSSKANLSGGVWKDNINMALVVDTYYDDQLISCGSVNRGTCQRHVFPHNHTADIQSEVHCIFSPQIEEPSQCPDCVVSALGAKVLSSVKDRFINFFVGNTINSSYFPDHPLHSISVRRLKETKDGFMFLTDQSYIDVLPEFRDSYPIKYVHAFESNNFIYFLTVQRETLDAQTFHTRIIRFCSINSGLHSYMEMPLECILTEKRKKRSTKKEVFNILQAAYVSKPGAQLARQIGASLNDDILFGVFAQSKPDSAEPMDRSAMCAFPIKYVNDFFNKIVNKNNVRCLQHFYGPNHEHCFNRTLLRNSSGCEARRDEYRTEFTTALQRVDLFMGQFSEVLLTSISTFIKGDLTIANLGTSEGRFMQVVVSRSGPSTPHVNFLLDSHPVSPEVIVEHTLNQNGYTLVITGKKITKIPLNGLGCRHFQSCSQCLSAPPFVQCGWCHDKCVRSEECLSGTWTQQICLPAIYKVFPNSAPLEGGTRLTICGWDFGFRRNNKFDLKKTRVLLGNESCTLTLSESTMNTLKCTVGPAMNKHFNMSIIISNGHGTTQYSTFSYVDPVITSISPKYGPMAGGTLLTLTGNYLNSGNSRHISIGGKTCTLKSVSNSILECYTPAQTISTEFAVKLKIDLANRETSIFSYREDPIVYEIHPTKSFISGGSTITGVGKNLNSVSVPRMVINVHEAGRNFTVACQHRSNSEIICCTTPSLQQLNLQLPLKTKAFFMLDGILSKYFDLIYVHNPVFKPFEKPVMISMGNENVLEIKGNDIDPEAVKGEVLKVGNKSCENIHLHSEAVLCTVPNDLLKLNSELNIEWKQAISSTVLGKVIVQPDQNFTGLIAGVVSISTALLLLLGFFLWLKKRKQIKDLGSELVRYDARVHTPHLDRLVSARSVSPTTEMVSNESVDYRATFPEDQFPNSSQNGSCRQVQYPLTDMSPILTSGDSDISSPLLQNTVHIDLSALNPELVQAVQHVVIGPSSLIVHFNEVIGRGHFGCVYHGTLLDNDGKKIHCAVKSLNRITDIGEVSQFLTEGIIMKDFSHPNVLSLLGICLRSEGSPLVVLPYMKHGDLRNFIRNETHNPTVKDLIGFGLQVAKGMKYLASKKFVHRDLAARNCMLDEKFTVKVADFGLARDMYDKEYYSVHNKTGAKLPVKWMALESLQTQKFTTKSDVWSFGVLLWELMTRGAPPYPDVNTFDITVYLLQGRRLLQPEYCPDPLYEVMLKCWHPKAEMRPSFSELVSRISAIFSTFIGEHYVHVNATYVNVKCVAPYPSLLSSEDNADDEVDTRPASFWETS
For assay [19] the target is unchanged. As to conditions: at 1 µM.
The target of assay [20] is T2, Muscle, skeletal receptor tyrosine-protein kinase (Homo sapiens) (UniProt O15146).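 Further: values are mean inhibition of MuSK from the GSK PKIS kinase screening panel.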
T2 sequence (whole entry): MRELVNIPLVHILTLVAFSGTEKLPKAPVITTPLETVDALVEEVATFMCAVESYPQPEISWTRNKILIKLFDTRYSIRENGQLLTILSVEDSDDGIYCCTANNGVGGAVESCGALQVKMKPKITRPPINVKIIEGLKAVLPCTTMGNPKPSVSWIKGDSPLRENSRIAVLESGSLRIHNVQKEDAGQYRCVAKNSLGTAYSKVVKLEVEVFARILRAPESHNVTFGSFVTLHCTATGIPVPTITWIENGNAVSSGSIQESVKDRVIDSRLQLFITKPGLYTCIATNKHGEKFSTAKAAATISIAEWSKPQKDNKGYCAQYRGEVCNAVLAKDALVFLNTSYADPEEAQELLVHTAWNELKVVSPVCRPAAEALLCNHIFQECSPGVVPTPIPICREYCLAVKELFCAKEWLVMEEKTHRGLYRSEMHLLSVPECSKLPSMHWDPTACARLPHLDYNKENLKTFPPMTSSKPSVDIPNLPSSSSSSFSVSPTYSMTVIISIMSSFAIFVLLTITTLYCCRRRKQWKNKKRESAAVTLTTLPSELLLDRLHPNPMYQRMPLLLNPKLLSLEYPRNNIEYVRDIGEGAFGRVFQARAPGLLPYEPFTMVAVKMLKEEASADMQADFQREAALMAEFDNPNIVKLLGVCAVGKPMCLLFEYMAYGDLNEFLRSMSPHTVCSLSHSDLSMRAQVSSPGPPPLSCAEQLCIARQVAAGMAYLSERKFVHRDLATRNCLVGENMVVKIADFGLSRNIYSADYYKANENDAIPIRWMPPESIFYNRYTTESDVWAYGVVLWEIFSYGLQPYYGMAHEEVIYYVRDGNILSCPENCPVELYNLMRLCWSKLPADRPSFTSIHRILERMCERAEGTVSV
The conditions noted are these: at 0.1 µM.

As a reminder, the inhibition is the drop in the measured response relative to a control, in per cent.

Mast/stem cell growth factor receptor Kit (Homo sapiens), sequence (P10721 whole entry): as the sequence (P10721 whole entry T670I) above, with I670T counted along it
Mast/stem cell growth factor receptor Kit (Homo sapiens), P10721 [D816V], sequence (P10721 whole entry D816V): as the sequence (P10721 whole entry T670I) above, with I670T, D816V counted along it
Tyrosine-protein kinase Lck (Homo sapiens), sequence (P06239 2-509 limits assumed): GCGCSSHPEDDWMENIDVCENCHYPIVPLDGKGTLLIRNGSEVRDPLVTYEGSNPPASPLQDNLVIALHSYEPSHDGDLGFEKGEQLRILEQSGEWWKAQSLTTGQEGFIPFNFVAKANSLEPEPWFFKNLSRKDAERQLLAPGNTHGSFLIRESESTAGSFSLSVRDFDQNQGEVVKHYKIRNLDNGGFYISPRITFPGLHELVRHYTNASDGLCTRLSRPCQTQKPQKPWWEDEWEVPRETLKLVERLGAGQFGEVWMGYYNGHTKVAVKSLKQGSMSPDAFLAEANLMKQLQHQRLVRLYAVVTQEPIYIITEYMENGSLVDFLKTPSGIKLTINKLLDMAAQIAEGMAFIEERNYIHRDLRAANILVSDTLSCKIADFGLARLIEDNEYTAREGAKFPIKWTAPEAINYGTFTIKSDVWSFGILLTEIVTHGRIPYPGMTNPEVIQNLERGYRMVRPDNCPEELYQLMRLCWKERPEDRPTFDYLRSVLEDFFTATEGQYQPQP
Tyrosine-protein kinase Lyn (Homo sapiens), sequence (P07948 2-512 limits assumed): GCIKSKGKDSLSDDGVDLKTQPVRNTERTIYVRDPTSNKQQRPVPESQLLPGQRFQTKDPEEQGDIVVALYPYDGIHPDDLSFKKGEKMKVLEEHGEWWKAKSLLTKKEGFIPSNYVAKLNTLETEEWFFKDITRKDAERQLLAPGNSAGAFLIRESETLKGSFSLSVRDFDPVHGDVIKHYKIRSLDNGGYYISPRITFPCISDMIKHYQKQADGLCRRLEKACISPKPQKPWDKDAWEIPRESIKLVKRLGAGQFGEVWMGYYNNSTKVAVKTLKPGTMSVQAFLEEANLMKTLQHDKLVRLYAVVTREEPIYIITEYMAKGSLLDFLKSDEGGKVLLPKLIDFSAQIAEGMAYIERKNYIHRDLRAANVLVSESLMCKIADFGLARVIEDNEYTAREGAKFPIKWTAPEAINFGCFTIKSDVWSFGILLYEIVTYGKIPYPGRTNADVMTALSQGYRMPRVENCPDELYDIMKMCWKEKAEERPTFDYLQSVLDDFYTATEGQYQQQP

As for `O=S(=O)(CCNCc1ccc(-c2ccc3ncnc(Nc4ccc(OCc5cccc(F)c5)c(Cl)c4)c3c2)o1)c1ccccc1`, the inhibition is 9.57% in assay [1]; 3.44% in assay [2]; 6.21% in assay [3]; 3.42% in assay [4]; 5.36% in assay [5]; 0.27% in assay [6]. In addition, the inhibition in [7] is -1.16%; in [8] it was 3.99%; in assay [9], 8.49%; in [10] it was 5.14%; in [11], 5.42%; in [12], 6.84%. In addition, the inhibition was 7.64% in assay [13]; 3.9% in assay [14]; 4.05% in [15]; 3.42% in assay [16]; 7.37% in [17]; -0.44% in [18]. In addition, the inhibition in assay [19] was 6.95%; in assay [20], 6.83%.

With `c1ccc(COc2ccc(Nc3ncnc4ccc(-c5ccco5)cc34)cc2)cc1`, the inhibition in assay [1] is -0.06%; in [2], -2.23%; in assay [3] it was -0.29%; in assay [4] it was 0.67%; in [5] it was -1.15%; in [6], 2.08%. For the same compound, the inhibition in [7] worked out at 1.66%; in assay [8], 0.84%; in [9] it was 4.49%; in [10] it was 0.59%; in assay [11], 1.92%; in assay [12], 1.51%. Further, the inhibition in assay [13] was determined as 2.5%; in [14], 1.39%; in [15], 1.94%; in [16] it was 1.57%; in assay [17], 12.7%; in assay [18], 7.46%. In addition, the inhibition was determined as 2.85% in assay [19] and 0.09% in [20].

`CCOc1ccc2c(-c3ccnc(Nc4cccc(C(F)(F)F)c4)n3)cnn2n1`: the inhibition is 17.8% in assay [1]; 0.23% in assay [2]; 2.91% in [3]; 1.24% in assay [4]; 3.49% in assay [5]; -1.27% in assay [6]. The inhibition in [7] was 0.29%; in assay [8], 2.98%; in assay [9], 7.3%; in [10], 2.51%; in [11], 1.96%; in assay [12], 4.33%. Further, the inhibition in assay [13] was 4.33%; in assay [14], 3.97%; in assay [15], 3.17%; in [16], 0.97%; in [17], 3.35%; in [18], 3.01%. The inhibition was 3.51% in assay [19] and 2.25% in assay [20].

Turning to `O=C(Nc1n[nH]c2cc(-c3ccc(F)cc3)ccc12)C1CC1`, the inhibition is 5.1% in [1]; 3.06% in assay [2]; 5.66% in assay [3]; 3.36% in assay [4]; 4.92% in assay [5]; -2.61% in [6]. Besides, the inhibition in [7] turned out to be 0.08%; in assay [8], 1.9%; in [9], 7.59%; in [10], 2.47%; in [11] it was 2.75%; in assay [12] it was 6.61%. The inhibition in [13] is 5.51%; in [14], 3.7%; in assay [15], 3.43%; in [16], 2.14%; in assay [17], 2.68%; in assay [18], 1.03%. Moreover, the inhibition in assay [19] came to 0.71%; in assay [20], 2.93%.

As for `COc1ccc(CNC(=O)c2ccc(-c3cc(-c4nnc(C)o4)ccc3C)cc2)cc1`, the inhibition was 6.51% in [1]; -5.34% in assay [2]; 4.89% in [3]; 2.12% in assay [4]; 3.18% in [5]; 4.68% in [6]. Also, the inhibition in assay [7] was 4.58%; in assay [8], 0.44%; in assay [9], 3.44%; in assay [10], 1.41%; in [11] it was 4.21%; in assay [12] it was 4.62%. The inhibition in assay [13] stood at 7.5%; in [14], 2.67%; in assay [15], 7.12%; in [16] it was 3.37%; in assay [17], 3.49%; in assay [18], 11.8%. The inhibition stood at 10.3% in assay [19] and 3.25% in [20].

In the case of `Cc1ccc2c(-c3ccnc(Nc4ccccc4)n3)c(-c3ccc(F)cc3)nn2n1`, the inhibition was 75.7% in assay [1]; 1.56% in assay [2]; -0.04% in [3]; 0.33% in assay [4]; 3.98% in [5]; 1.13% in assay [6]. For the same compound, the inhibition in [7] turned out to be 27.9%; in assay [8] it was 15.8%; in assay [9], 56.9%; in assay [10], 2.45%; in assay [11], 2.78%; in assay [12], 10.8%. For the same compound, the inhibition in assay [13] was 50.1%; in [14], 8.55%; in assay [15], 44.4%; in [16], 3.07%; in assay [17], 23.9%; in assay [18] it was 1.64%. Moreover, the figures for the inhibition in [19] and in assay [20] were 8.18% and 3.5%, respectively.

As for `COC(=O)Nc1nc2ccc(S(=O)(=O)c3ccc(NC(=O)Nc4cc(C(F)(F)F)ccc4F)cc3)cc2[nH]1`, the inhibition in [1] was -0.26%; in assay [2], 3.87%; in [3] it was 5.14%; in [4], 1.09%; in assay [5], -0.17%; in [6], -0.14%. In addition, the inhibition in assay [7] came out at 0.67%; in [8] it was 2.26%; in [9], 3.94%; in [10], 1.63%; in [11], 0.53%; in assay [12] it was 3.86%. The inhibition in [13] was 3.43%; in [14], 1.56%; in assay [15], 3.05%; in [16] it was 0.88%; in assay [17] it was 4.05%; in [18] it was -2.38%. The inhibition in assay [19] was 0.66%; in assay [20] it was 2.5%.
